Measles_inh – inhibitors of measles virus growth in cells, primary screen, measles RdRp inhibitor project, cell-based, single point, HTS | infected Vero cells, GFP fluorescence, 64 h; active compounds read low | z-score (test concentration not listed) | 33,000 tested, 0.1% active | AID 745, 2007; in the data active means z-score below about -3
Starred values were filed as active, the others as inactive. This is one part of a sample in which hits are shown more often than they occur.

SMILES Measles_inh
COc1ccc(C=Cc2nc3ccccc3c(=O)n2-c2ccc(C)cc2C)cc1 0.2
COc1ccc(-n2c(C=Cc3ccccc3Cl)nc3ccccc3c2=O)cc1 -0.29
Cc1ccc(-n2c(C=Cc3ccccc3)nc3ccccc3c2=O)c(C)c1 -0.69
Cc1ccc(-n2c(C=Cc3cccc(F)c3)nc3ccccc3c2=O)c(C)c1 -3.2*
C(#CCN1CCCCC1)COCC=Cc1ccccc1 -0.41

Bioassay records (PubChem)
